According to PubChem BioAssay AID1159580 (chemical genetic matrix, 2015):
About 2,000 (36%) of roughly 5,500 compounds were called active. About 18% were inconclusive and are not listed. Cut-off read from the data, not from the text of the source: active = normalized growth mostly below about 0.91 (no sharp cut-off); inconclusive = no clear call, values can overlap the other calls; inactive = mostly above about 0.92. Some of the results follow.

Test: chemical genetic growth profiling, strain panel (AID 1159580);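 note: tested at 20 µM; growth read once vehicle control cultures reached saturation at 30 °C; 1 = growth at the plate median or of vehicle wells; lower values mean less growth of the strain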
Details: S. cerevisiae deletion strains, growth OD
[1] = locus YAR019C, strain CDC15, hits give low values
[2] = locus YBL105C, strain PKC1, hits give low values
[3] = locus YBR135W, strain CKS1, hits give low values
[4] = locus YBR136W, strain MEC1, hits give low values
[5] = locus YBR160W, strain CDC28, hits give low values
[6] = locus YDL017W, strain CDC7, hits give low values
[7] = locus YDL028C, strain MPS1, hits give low values
[8] = locus YDL101C, strain DUN1, hits give low values
[9] = locus YDL108W, strain KIN28, hits give low values
[10] = locus YDL132W, strain cdc53, hits give low values
[11] = locus YDL214C, strain PRR2, hits give low values
[12] = locus YDR052C, strain DBF4, hits give low values
[13] = locus YDR054C, strain cdc34, hits give low values
[14] = locus YDR226W, strain ADK1, hits give low values
[15] = locus YDR477W, strain SNF1, hits give low values
[16] = locus YER123W, strain YCK3, hits give low values
[17] = locus YER133W, strain GLC7, hits give low values
[18] = locus YFL009W, strain cdc4, hits give low values
[19] = locus YFL029C, strain CAK1, hits give low values
[20] = locus YFR003C, strain YPI1, hits give low values
[21] = locus YFR019W, strain FAB1, hits give low values
[22] = locus YFR028C, strain CDC14, hits give low values
[23] = locus YGR040W, strain KSS1, hits give low values
[24] = locus YGR052W, strain FMP48, hits give low values
[25] = locus YGR092W, strain DBF2, hits give low values
[26] = locus YHR030C, strain SLT2, hits give low values
[27] = locus YHR079C, strain IRE1, hits give low values
[28] = locus YHR082C, strain KSP1, hits give low values
[29] = locus YHR205W, strain SCH9, hits give low values
[30] = locus YIL147C, strain SLN1, hits give low values
[31] = locus YJL095W, strain BCK1, hits give low values
[32] = locus YJL128C, strain PBS2, hits give low values
[33] = locus YJL157C, strain FAR1, hits give low values
[34] = locus YJR016C, strain ILV3, hits give low values
[35] = locus YJR066W, strain TOR1 (second series), hits give low values
[36] = locus YJR066W, strain TOR1, hits give low values
[37] = locus YKL048C, strain ELM1, hits give low values
[38] = locus YKL067W, strain YNK1, hits give low values
[39] = locus YKL101W, strain HSL1, hits give low values
[40] = locus YKL193C, strain SDS22, hits give low values
[41] = locus YKL203C, strain TOR2, hits give low values
[42] = locus YLR113W, strain HOG1, hits give low values
[43] = locus YLR133W, strain CKI1, hits give low values
[44] = locus YLR403W, strain SFP1, hits give low values
[45] = locus YML070W, strain DAK1, hits give low values
[46] = locus YMR001C, strain CDC5, hits give low values
[47] = locus YMR205C, strain PFK2 (second series), hits give low values
[48] = locus YMR277W, strain FCP1, hits give low values
[49] = locus YNL006W, strain LST8, hits give low values
[50] = locus YNL020C, strain ARK1, hits give low values
[51] = locus YNL161W, strain CBK1, hits give low values
[52] = locus YNL183C, strain NPR1, hits give low values
[53] = locus YNL207W, strain RIO2, hits give low values
[54] = locus YNL222W, strain SSU72, hits give low values
[55] = locus YNL307C, strain MCK1 (second series), hits give low values
[56] = locus YOL078W, strain AVO1, hits give low values
[57] = locus YOL136C, strain PFK27, hits give low values
[58] = locus YOR061W, strain CKA2, hits give low values
[59] = locus YOR119C, strain RIO1, hits give low values
[60] = locus YOR231W, strain MKK1, hits give low values
[61] = locus YOR329C, strain SCD5, hits give low values
[62] = locus YPL031C, strain PHO85, hits give low values
[63] = locus YPL153C, strain RAD53, hits give low values
[64] = locus YPL204W, strain HRR25, hits give low values
[65] = locus YPL209C, strain IPL1, hits give low values
[66] = locus YPL256C, strain CLN2, hits give low values
[67] = locus YPR025C, strain CCL1, hits give low values
[68] = locus YPR106W, strain ISR1, hits give low values
[69] = locus YPR111W, strain DBF20, hits give low values
[70] = strain NNK1, hits give low values
[71] = strain TSCII, hits give low values

Measured: normalized growth

N#CC1=C(N)C(C#N)(C#N)C2(CCCCC2)C2CCCC=C12 (stereo unspecified)
inactive: [1] 0.984 | [2] 0.982 | [3] 0.979 | [4] 0.982 | [5] 0.982 | [6] 0.98 | [7] 0.985 | [8] 0.983 | [9] 0.988 | [10] 0.98 | [11] 0.993 | [12] 0.977 | [13] 0.973 | [14] 0.983 | [15] 0.982 | [16] 0.984 | [17] 0.978 | [18] 0.978 | [19] 0.973 | [20] 0.985 | [21] 0.985 | [22] 0.985 | [23] 0.971 | [24] 1.05 | [25] 0.958 | [26] 0.972 | [27] 0.989 | [28] 0.975 | [29] 0.953 | [30] 0.985 | [31] 0.951 | [32] 0.961 | [33] 0.991 | [34] 0.989 | [35] 0.969 | [36] 0.968 | [37] 0.985 | [38] 1 | [39] 0.98 | [40] 0.981 | [41] 1.02 | [42] 0.959 | [43] 1 | [44] 0.979 | [45] 0.989 | [46] 0.98 | [47] 1 | [48] 0.985 | [49] 0.99 | [50] 0.998 | [51] 0.979 | [52] 0.963 | [53] 0.971 | [54] 0.982 | [55] 0.995 | [56] 0.979 | [57] 0.99 | [58] 1 | [59] 0.995 | [60] 0.973 | [61] 0.979 | [62] 0.978 | [63] 0.96 | [64] 0.971 | [65] 0.988 | [66] 0.965 | [67] 0.98 | [68] 0.986 | [69] 0.987 | [70] 0.985 | [71] 0.979

COc1cc(N=Cc2cc(Cl)cc(Cl)c2OS(=O)(=O)c2ccc(C)cc2)c(OC)cc1Cl
active: [26] 0.651 | [42] 0.85 | [66] 0.86
inactive: [1] 0.935 | [2] 0.948 | [3] 0.943 | [4] 0.944 | [5] 0.927 | [6] 0.957 | [7] 0.921 | [8] 0.951 | [9] 0.936 | [10] 0.942 | [11] 0.891 | [12] 0.958 | [13] 0.947 | [14] 0.946 | [15] 0.914 | [16] 0.896 | [17] 0.929 | [18] 0.926 | [19] 0.932 | [20] 0.952 | [21] 0.955 | [22] 0.919 | [23] 0.918 | [24] 0.917 | [25] 0.849 | [27] 0.794 | [28] 0.829 | [29] 0.846 | [30] 0.949 | [31] 0.903 | [32] 0.884 | [33] 0.928 | [34] 0.963 | [35] 0.943 | [36] 0.805 | [37] 0.939 | [38] 0.897 | [39] 0.902 | [40] 0.946 | [41] 0.991 | [43] 0.906 | [44] 0.911 | [45] 0.902 | [46] 0.934 | [47] 0.923 | [48] 0.922 | [49] 0.955 | [50] 0.903 | [51] 0.95 | [52] 0.941 | [53] 0.952 | [54] 0.92 | [55] 0.921 | [56] 0.94 | [57] 0.881 | [58] 0.945 | [59] 0.924 | [60] 0.845 | [61] 0.958 | [62] 0.926 | [63] 0.911 | [64] 0.906 | [65] 0.947 | [67] 0.948 | [68] 0.942 | [69] 0.901 | [70] 0.943 | [71] 0.935

CCN(CC)CCCCCCCCOC(=O)c1cc(OC)c(OC)c(OC)c1
inactive: locus YAL040C, strain CLN3, hits give low values 1.01 | locus YDR363W, strain ESC2, hits give low values 1.01 | locus YER002W, strain NOP16, hits give low values 0.999 | locus YGR078C, strain PAC10, hits give low values 1.01 | locus YNL175C, strain NOP13, hits give low values 1.01 | locus YNL197C, strain WHI3, hits give low values 1.02 | locus YNL224C, strain SQS1, hits give low values 0.985 | locus YNL322C, strain KRE1, hits give low values 0.992 | locus YOR083W, strain WHI5 (second series), hits give low values 1.03
